Source: PubChem BioAssay (NCATS)
Inconclusive results are not listed. The source made the active and inactive calls. Calls come from the whole dose curve; as a rule, active = well fitted curve in the direction sought with a large enough effect; inconclusive = small, poorly fitted or top-dose-only effect, or another doubt; inactive = no such curve, though single readings can be large; an effect the other way counts as inactive or inconclusive.

How the values were obtained:
[1] = Quantitative High-Throughput drug screen in 47 multiple myeloma cell lines against the NCATS MIPE library collection: Delta47_JCRB cell viability assay (AID 1918925; note: nearly all actives have a fitted effect of over 45% in size)
How it was run: (§1)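 Myeloma cell lines, 500 cells per well, exposed to MIPE 4.0 library compounds for 48 h at 37C, 5% CO2. Viability from ATP by CellTiter-Glo luminescence; normalised to DMSO (100%) and media-only (0%) wells.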

[2] = Quantitative High-Throughput drug screen in 47 multiple myeloma cell lines against the NCATS MIPE library collection: EJM_DSMZ cell viability assay (AID 1918926; note: nearly all actives have a fitted effect of over 30% in size)
How it was run: as §1

[3] = Quantitative High-Throughput drug screen in 47 multiple myeloma cell lines against the NCATS MIPE library collection: JIM3_ECACC cell viability assay (AID 1918963; note: nearly all actives have a fitted effect of over 35% in size)
How it was run: (§2)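 Inhibition of cell viability is measured here. Each line was plated at 500 cells per well, treated with MIPE 4.0 drugs, kept 48 hours at 37C, then assayed for ATP content by CellTiter-Glo luminescence.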

[4] = Quantitative High-Throughput drug screen in 47 multiple myeloma cell lines against the NCATS MIPE library collection: JJN3_DSMZ cell viability assay (AID 1918966; note: nearly all actives have a fitted effect of over 50% in size)
How it was run: as §1

[5] = Quantitative High-Throughput drug screen in 47 multiple myeloma cell lines against the NCATS MIPE library collection: H1112_PLB cell viability assay (AID 1918967; note: nearly all actives have a fitted effect of over 30% in size)
How it was run: as §1

[6] = Quantitative High-Throughput drug screen in 47 multiple myeloma cell lines against the NCATS MIPE library collection: Karpas25_ECACC cell viability assay (AID 1918968; note: nearly all actives have a fitted effect of over 35% in size)
How it was run: as §1

[7] = Quantitative High-Throughput drug screen in 47 multiple myeloma cell lines against the NCATS MIPE library collection: KMS27_JCRB cell viability assay (AID 1918970); settings: KMS27 myeloma cells, CellTiter-Glo ATP viability, 48 h; viability (% of DMSO): at 45.8 µM (top of the series); note: nearly all actives have a fitted effect of over 30% in size
How it was run: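 Each line is seeded at 500 cells per well and treated with library compounds for 48 hours under 37 °C, 5% CO2. CellTiter-Glo is then added for 5 min at room temperature before median relative luminescence is recorded.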

[8] = Quantitative High-Throughput drug screen in 47 multiple myeloma cell lines against the NCATS MIPE library collection: KMS12BM_JCRB cell viability assay (AID 1918971); note: nearly all actives have a fitted effect of over 35% in size
How it was run: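 Relative luminescence from CellTiter-Glo served as the viability signal, referenced to DMSO-treated (100%) and cell-free medium (0%) controls. Treatment lasted 48 hours at 37C with 500 cells per well.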

[9] = Quantitative High-Throughput drug screen in 47 multiple myeloma cell lines against the NCATS MIPE library collection: ARD_JJKsccE7 cell viability assay (AID 1918929)
How it was run: as §1

[10] = Quantitative High-Throughput drug screen in 47 multiple myeloma cell lines against the NCATS MIPE library collection: Karpas620_DSMZ cell viability assay (AID 1918959); note: nearly all actives have a fitted effect of over 30% in size
How it was run: as §2

[11] = Quantitative High-Throughput drug screen in 47 multiple myeloma cell lines against the NCATS MIPE library collection: KMM1_JCRB cell viability assay (AID 1918960); note: nearly all actives have a fitted effect of over 30% in size
How it was run: (§3)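 Myeloma cells at 500 per well in 1536-well format treated with MIPE 4.0 library by pin transfer for 48 h at 37C, 5% CO2. Viability from ATP luminescence (CellTiter-Glo), normalized to DMSO (100%) and media-only (0%) wells.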

[12] = Quantitative High-Throughput drug screen in 47 multiple myeloma cell lines against the NCATS MIPE library collection: INA6_PLB cell viability assay (AID 1918965; note: nearly all actives have a fitted effect of over 55% in size)
How it was run: (§4)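 qHTS of the MIPE 4.0 collection: 500 myeloma cells/well, 48 h drug exposure at 37C in 5% CO2, then CellTiter-Glo for 5 min at room temperature before luminescence reading.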

[13] = Quantitative High-Throughput drug screen in 47 multiple myeloma cell lines against the NCATS MIPE library collection: KMS12PE_JCRB cell viability assay (AID 1918972); note: nearly all actives have a fitted effect of over 30% in size
How it was run: as §4

[14] = Quantitative High-Throughput drug screen in 47 multiple myeloma cell lines against the NCATS MIPE library collection: KHM11_PLB cell viability assay (AID 1918962); note: nearly all actives have a fitted effect of over 35% in size
How it was run: as §2

[15] = Quantitative High-Throughput drug screen in 47 multiple myeloma cell lines against the NCATS MIPE library collection: JIM1_ECACC cell viability assay (AID 1918964)
How it was run: as §1

[16] = Quantitative High-Throughput drug screen in 47 multiple myeloma cell lines against the NCATS MIPE library collection: KMS20_JCRB cell viability assay (AID 1918973); note: nearly all actives have a fitted effect of over 45% in size
How it was run: as §1

[17] = Quantitative High-Throughput drug screen in 47 multiple myeloma cell lines against the NCATS MIPE library collection: ARP1_JJKsccF8 cell viability assay (AID 1918928; note: nearly all actives have a fitted effect of over 40% in size)
How it was run: as §3

[18] = Quantitative High-Throughput drug screen in 47 multiple myeloma cell lines against the NCATS MIPE library collection: AMO1_DSMZ cell viability assay (AID 1918927; note: nearly all actives have a fitted effect of over 30% in size)
How it was run: as §1

[19] = Quantitative High-Throughput drug screen in 47 multiple myeloma cell lines against the NCATS MIPE library collection: Karpas417_ECACC cell viability assay (AID 1918961); settings: Karpas417 myeloma viability, CellTiter-Glo ATP luminescence, 48 h; viability (% of DMSO): at 45.8 µM (top of the series)
How it was run: as §4
Potency is the fitted concentration of half-maximal effect.

With `CC(C)C[C@H](NC(=O)c1cc2ccccc2s1)C(=O)N1CCN(C(=O)[C@H](CO)NS(=O)(=O)c2ccc(Cl)cc2Cl)CC1` the Potency [1] was 26.4 µM (active), the Potency [2] was 18.7 µM (active) and the Potency [3] was 20.9 µM (active). The Potency [4] was 18.7 µM (active), the Potency [5] was 20.9 µM (active) and the Potency [6] was 26.4 µM (active). For the same molecule, the Potency [7] was “inactive” and the Potency [8] was 18.7 µM (active).

In the case of `NC(N)=Nc1nc(CSCCC(N)=NS(N)(=O)=O)cs1`, the Potency [1] was 10.5 µM (active), the Potency [2] was 23.5 µM (active) and the Potency [9] was “inactive”. For the same molecule, the Potency [10] was “inactive”, the Potency [11] was “inactive” and the Potency [12] was 11.8 µM (active). The Potency [5] was 16.6 µM (active), the Potency [6] was 11.8 µM (active) and the Potency [8] was “inactive”. The Potency [13] was “inactive”.

For `NC(=O)c1ncn([C@@H]2O[C@H](CO)[C@@H](O)[C@@H]2O)n1`, the Potency [1] was “inactive”, the Potency [2] was “inactive” and the Potency [9] was “inactive”. The Potency [10] was “inactive”, the Potency [14] was “inactive” and the Potency [3] was “inactive”. The Potency [15] was “inactive”, the Potency [12] was “inactive” and the Potency [5] was “inactive”. For the same molecule, the Potency [6] was “inactive”, the Potency [7] was “inactive” and the Potency [13] was “inactive”. For the same molecule, the Potency [16] was “inactive”.

With `OC[C@H]1O[C@@H](Oc2ccc(O)cc2)[C@H](O)[C@@H](O)[C@H]1O` the Potency [1] was “inactive”, the Potency [2] was “inactive” and the Potency [10] was “inactive”. For the same molecule, the Potency [11] was “inactive”, the Potency [14] was “inactive” and the Potency [3] was 10.5 µM (active). The Potency [6] was “inactive”.

In the case of `Cc1nc(C(=O)NCC(=O)O)c(O)c2ccc(Oc3ccccc3)cc12`, the Potency [1] was “inactive”, the Potency [2] was “inactive” and the Potency [17] was “inactive”. For the same molecule, the Potency [10] was “inactive”, the Potency [3] was “inactive” and the Potency [12] was “inactive”. The Potency [5] was “inactive” and the Potency [6] was “inactive”.

With `Cc1cccc2c1CC[C@H](CN1CCC(c3c(Cl)cccc3Cl)CC1)C[C@@H]2O` the Potency [1] was 16.6 µM (active), the Potency [2] was 18.7 µM (active) and the Potency [10] was 11.8 µM (active). The Potency [14] was 20.9 µM (active), the Potency [3] was 14.8 µM (active) and the Potency [12] was 18.7 µM (active). The Potency [6] was 18.7 µM (active), the Potency [8] was 16.6 µM (active) and the Potency [16] was 20.9 µM (active).

In the case of `COc1ccc(CCN(C)CCCOc2ccc(S(=O)(=O)c3[nH]c4ccccc4c3C(C)C)cc2)cc1OC`, the Potency [1] was 20.9 µM (active), the Potency [18] was “inactive” and the Potency [17] was “inactive”. The Potency [9] was “inactive”, the Potency [10] was “inactive” and the Potency [11] was “inactive”. For the same molecule, the Potency [3] was 18.7 µM (active), the Potency [12] was 16.6 µM (active) and the Potency [7] was “inactive”. For the same molecule, the Potency [8] was 23.5 µM (active) and the Potency [13] was “inactive”.

In the case of `O=C(CC12CC3CC(CC(C3)C1)C2)Nc1cccc2nc(NCCNCCO)ccc12`, the Potency [1] was 2.64 µM (active), the Potency [2] was 11.8 µM (active) and the Potency [18] was 20.9 µM (active). The Potency [9] was 18.7 µM (active), the Potency [19] was 1.48 µM (active) and the Potency [14] was 5.26 µM (active). The Potency [3] was 9.35 µM (active), the Potency [12] was 9.35 µM (active) and the Potency [4] was 9.35 µM (active). The Potency [5] was 7.43 µM (active), the Potency [6] was 5.9 µM (active) and the Potency [7] was 18.7 µM (active). The Potency [8] was 18.7 µM (active), the Potency [13] was 9.35 µM (active) and the Potency [16] was 6.62 µM (active).

In the case of `CNc1nc(Nc2ccc(C(=O)N3CCOCC3)cc2OC)ncc1Cl`, the Potency [1] was “inactive”, the Potency [2] was “inactive” and the Potency [18] was “inactive”. The Potency [10] was “inactive”, the Potency [11] was “inactive” and the Potency [3] was 20.9 µM (active). For the same molecule, the Potency [5] was “inactive”, the Potency [6] was “inactive” and the Potency [8] was 14.8 µM (active). The Potency [13] was “inactive”.

For `C=CCc1cccc(C=NNC(=O)CN2CCN(Cc3ccccc3)CC2)c1O`, the Potency [1] was 18.7 µM (active), the Potency [18] was 5.26 µM (active) and the Potency [17] was 9.35 µM (active). The Potency [10] was 9.35 µM (active), the Potency [11] was 5.26 µM (active) and the Potency [14] was 20.9 µM (active). The Potency [3] was 23.5 µM (active), the Potency [15] was 5.26 µM (active) and the Potency [12] was 14.8 µM (active). For the same molecule, the Potency [6] was 18.7 µM (active), the Potency [7] was 5.26 µM (active) and the Potency [13] was 4.18 µM (active). The Potency [16] was 20.9 µM (active).

For `CC(=O)OCC(=O)[C@@]1(O)CC[C@H]2[C@@H]3CCC4=CC(=O)C=C[C@]4(C)[C@@H]3[C@@H](O)C[C@@]21C`, the Potency [1] was “inactive”, the Potency [2] was “inactive” and the Potency [11] was “inactive”. The Potency [19] was “inactive”, the Potency [15] was “inactive” and the Potency [12] was 7.43 µM (active). The Potency [5] was “inactive”, the Potency [6] was 0.526 µM (active) and the Potency [7] was “inactive”. The Potency [8] was 0.187 µM (active) and the Potency [13] was “inactive”.

In the case of `CCC[C@@H](NC(=O)[C@@H]1[C@H]2CCC[C@@H]2CN1C(=O)[C@@H](NC(=O)[C@@H](NC(=O)c1cnccn1)C1CCCCC1)C(C)(C)C)C(=O)C(=O)NC1CC1`, the Potency [1] was 14.8 µM (active), the Potency [2] was “inactive” and the Potency [18] was 18.7 µM (active). The Potency [10] was 18.7 µM (active), the Potency [3] was 20.9 µM (active) and the Potency [5] was 18.7 µM (active). For the same molecule, the Potency [6] was 18.7 µM (active), the Potency [7] was “inactive” and the Potency [13] was 14.8 µM (active).

With `CC1=C(C(=O)Nc2cc3cn[nH]c3cc2F)C(c2ccc(C(F)(F)F)cc2)CC(=O)N1` (configuration not stated) the Potency [1] was “inactive”, the Potency [2] was “inactive” and the Potency [9] was “inactive”. The Potency [10] was “inactive”, the Potency [11] was “inactive” and the Potency [14] was “inactive”. The Potency [3] was “inactive”, the Potency [12] was 18.7 µM (active) and the Potency [5] was “inactive”. For the same molecule, the Potency [13] was “inactive” and the Potency [16] was “inactive”.

In the case of `CC(=O)NCCC(=O)N[C@@H](CCC(N)=O)C(=O)N[C@@H](CO)C(=O)N[C@@H](CCC(N)=O)C(=O)N[C@@H](CCC(N)=O)C(=O)N[C@H](C(=O)N[C@@H](Cc1ccccc1)C(=O)N[C@]1(C)CCCCCCC=CCCC[C@@](C)(C(=O)N[C@@H](CCC(N)=O)C(=O)N[C@@H](CC(N)=O)C(N)=O)NC(=O)[C@H](CC(C)C)NC(=O)[C@H](CC(C)C)NC(=O)[C@@H](CCCNC(=N)N)NC(=O)[C@H](Cc2c[nH]c3ccccc23)NC(=O)[C@H](CC(C)C)NC(=O)[C@H](CC(N)=O)NC1=O)[C@H](C)O`, the Potency [1] was 20.9 µM (active), the Potency [2] was 18.7 µM (active) and the Potency [17] was 20.9 µM (active). For the same molecule, the Potency [10] was “inactive”, the Potency [11] was “inactive” and the Potency [14] was 18.7 µM (active). The Potency [3] was 20.9 µM (active), the Potency [15] was 7.43 µM (active) and the Potency [4] was 14.8 µM (active). The Potency [6] was 26.4 µM (active), the Potency [8] was 9.35 µM (active) and the Potency [13] was “inactive”.
